Assay results: PubChem BioAssay (NCATS)
Records with an inconclusive call do not appear. The source made the active and inactive calls. Calls follow the shape of the dose curve; as a rule, active = well fitted curve in the direction sought with a large enough effect; inconclusive = small, poorly fitted or top-dose-only effect, or another doubt; inactive = no such curve, though single readings can be large; an effect the other way counts as inactive or inconclusive.

How the values were obtained:
[1] = J3T Cancer Cell Toxicity qHTS against the NCATS CANVASS Library (AID 1347371); details: J3T dog glioma viability, ATP luminescence, 72 h; at 91.4 µM (top of the series)
In short: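 Cytotoxicity read as CellTiterGlo ATP luminescence after 72 h incubation (37C, 5% CO2) of J3T canine glioma cells (500/well) with an 11-point compound series.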

[2] = target: Nuclear receptor subfamily 1 group I member 3 (Homo sapiens) (UniProt Q14994); test: qHTS for Constitutive Androstane Receptor (CAR) Antagonist screened against the NCATS CANVASS Library (AID 1347372); details: HepG2-hCAR-CYP2B6 luciferase, CITCO-stimulated antagonist mode; series mostly up to 91.4 µM
In short: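 Luminescence readout (ONE-Glo, 30 min RT) of CYP2B6-2.2kb reporter in HepG2-hCAR cells after 24hr, 37C treatment with compound against 50 nM CITCO; CellTiter-Fluor viability read beforehand.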

[3] = target: Nuclear receptor subfamily 1 group I member 3 (Homo sapiens) (UniProt Q14994); test: qHTS for Constitutive Androstane Receptor (CAR) Agonist screened against the NCATS CANVASS Library (AID 1347373); details: HepG2-hCAR-CYP2B6 luciferase reporter, ONE-Glo luminescence; series mostly up to 91.4 µM
In short: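 Agonist mode with 1.5uM PK11195 present: compounds for 24hr on HepG2-hCAR-CYP2B6 cells. CellTiter-Fluor fluorescence (ex 405, em 540 nm) gives viability; ONE-Glo luminescence reports CAR activation.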

[4] = 10-beta competent E. coli microbial cell viability qHTS against the NCATS CANVASS Library (AID 1347376); details: E. coli 10-beta viability, BacTiter-Glo ATP luminescence, overnight; series mostly up to 91.4 µM
In short: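 Read-out: BacTiter-Glo ATP luminescence, taken 20 min after reagent addition. Beforehand, 10-beta competent E. coli at 0.2 OD had been incubated overnight at 37C with compounds at 11 concentrations.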

[5] = DH5-alpha competent E. coli microbial cell viability qHTS against the NCATS CANVASS Library (AID 1347377); details: BacTiter-Glo ATP luminescence, overnight; series mostly up to 91.4 µM
In short: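 Bacterial viability as ATP-dependent luminescence (BacTiter-Glo), read after overnight 37 °C exposure of DH5-alpha competent E. coli to compounds in 11-point titration.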

[6] = qHTS for H2AX Agonists against the NCATS CANVASS Library (AID 1347378); details: CHO-K1 H2AX phosphorylation, HTRF TR-FRET, 3 h; series mostly up to 153 µM
In short: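 Following overnight seeding, CHO-K1 cells are incubated with a concentration series of compound for 3 hr at 37C (final DMSO 0.76%). Cells are then lysed, detection antibodies added, and emission ratio 665/620 nm recorded after 24 hr at room temperature.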

[7] = qHTS for Inflammasome Signaling Inhibitors: IL-1-beta AlphaLISA screen against the NCATS CANVASS Library (AID 1347379); details: THP-1 LPS/ATP, IL-1B AlphaLISA secretion, 16 h; at 114 µM (top of the series)
In short: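 Secreted IL-1B from human THP-1 cells quantified by AlphaLISA 16 hr after compound addition (final up to 57.5 uM). A 1 hr compound pretreatment preceded inflammasome activation with 250 ng/mL LPS plus 1.25 mM ATP (final).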

[8] = qHTS for Antimalaria activity screened against the NCATS CANVASS Library (AID 1347380); details: P. falciparum Dd2 growth, SYBR Green fluorescence, 72 h; series mostly up to 57 µM
In short: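 SYBR Green fluorescence at 485/535 nm was read 18 hr after lysis. This followed a 72 hr incubation at 37C in 5% O2, 5% CO2 of Dd2-infected erythrocytes (0.3% parasitemia, 2.5% final hematocrit) with compounds titrated over 11 concentrations.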

[9] = Inflammasome Signaling qHTS Counterscreen: IL-1-beta AlphaLISA counterscreen against the NCATS CANVASS Library (AID 1347381); details: Purified IL-1beta AlphaLISA signal interference counterscreen; series mostly up to 114 µM
In short: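 Purified IL-1-beta (4 pg/well) + compound, 11-pt conc. series; acceptor beads 6 ug/mL + biotin-Ab 0.6 nM final, 1 h RT; SA-donor 24 ug/ml final, 30 min dark RT; read ex 680/em 615.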

[10] = Cytotoxicity qHTS for assessment of Hepg2 cells membrane integrity screened against the NCATS CANVASS Library (AID 1347387); details: HepG2 LDH release (CytoTox-ONE) fluorescence, 5 h; series mostly up to 91.4 µM
In short: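 Membrane damage quantified as fluorescent LDH-release signal (ex 560, em 590 nm) in HepG2 cells treated 5 hr at 37C. qHTS format, 11 concentrations spanning 0.59 nM - 46 uM final, cells plated at 2000 per well the night before.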

[11] = qHTS for Activators of p53 Stress Response Pathway screened against the NCATS CANVASS Library (AID 1347388); details: p53RE-bla HCT-116, beta-lactamase reporter, 16 h; series mostly up to 91.4 µM
In short: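 p53RE-bla HCT-116 cells (4000/well) were pre-incubated for 5 h, then treated with compound (11 points) for 16 h at 37C. After 2 h with CCF4, the 460/530 nm ratio gave reporter activation; CellTiter-Glo measured viability.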

[12] = qHTS assay for small molecule disruptors of mitochondrial membrane potential screened against the NCATS CANVASS Library (AID 1347389); details: HepG2 mitochondrial membrane potential, m-MPI red/green ratio, 1.5 h; series mostly up to 91.4 µM
In short: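 Mitochondrial membrane potential in HepG2: 1 h compound treatment (11-point concentration series), 30 min m-MPI dye at 37C, then dual fluorescence of J-aggregates (ex 540/em 590) and monomers (ex 490/em 535); lower red/green ratio indicates depolarization.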

[13] = Secretion counterscreen for inhibitors of the SERCaMP assay screened against the NCATS CANVASS Library (AID 1347390); details: SH-SY5Y constitutive GLuc secretion, luminescence, 20 h; series mostly up to 152 µM
In short: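 Counterscreen identifying compounds that disrupt secretion, using SH-SY5Y cells with a constitutively secreted Gaussia luciferase reporter. A 20 h compound exposure (top 77 uM) precedes luminescent detection with coelenterazine.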

[14] = qHTS for activators of Nrf2/ARE signaling pathway screened against the NCATS CANVASS Library (AID 1347391); details: ARE-bla HepG2, beta-lactamase reporter, 16 h; series mostly up to 91.4 µM
In short: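 Eleven-point qHTS, 16 h treatment of HepG2 cells carrying an ARE-driven beta-lactamase reporter; CCF4 ratio read (405 nm excitation, 460 and 530 nm emission), with CellTiter-Glo ATP luminescence for viability.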

[15] = qHTS for activators of dead-cell proteases activity screened against the NCATS CANVASS Library (AID 1347392); details: HepG2 cytotoxicity, dead-cell protease luminescence, 5 h; series mostly up to 91.4 µM
In short: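 HepG2, 2000 cells/well, 18 h attach; cpd 11-pt, 5 h 37C 5% CO2; CytoTox-Glo (AAF-aminoluciferin) 15 min RT; luminescence read.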

[16] = Vero-766 cells viability qHTS against the NCATS CANVASS Library: Counterscreen for Zika virus inhibition assay (AID 1347394); details: Vero 766 viability, CellTiter-Glo luminescence, 72 h; series mostly up to 91.4 µM
In short: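 This cytotoxicity counterscreen uses African green monkey Vero 766 cells in the absence of Zika virus. Compounds are incubated with cells for 72 h, and ATP-based luminescence reports viability.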

[17] = qHTS for inhibitors of Wild type Zika virus screened against the NCATS CANVASS Library (AID 1347396); details: Vero cells, Zika virus CPE, CellTiter-Glo, 72 h; series mostly up to 91 µM
In short: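 Using ATP-based luminescence (CellTiter Glo), this screen scores rescue of Vero 766 cells from wild-type Zika killing at 72 h post-infection. Compounds are tested in a concentration series.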

[18] = Viability qHTS for inhibitors of the SERCaMP assay screened against the NCATS CANVASS Library (AID 1347400); details: SH-SY5Y SERCaMP cells viability, CellTiter-Glo, 48 h; series mostly up to 183 µM
In short: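 CellTiter-Glo luminescence measured cytotoxicity after 48 h at 37C of compound treatment (11-point series). Cells were SH-SY5Y-GLuc SERCaMP MJH297 derivatives, seeded at 1000 per well 4 h beforehand.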

[19] = Redox Reaction Profiling qHTS: Assay Interference Panel against the NCATS CANVASS Library (AID 1347401); details: resazurin-DTT redox cycling, fluorescence, 15 min; series mostly up to 113 µM
In short: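 Fluorescence read-out (525 nm excitation, 598 nm emission) at time zero and after 15 min in the dark tracked resorufin formation. Mix: 5 uM resazurin, 200 uM DTT, HEPES pH 7.3 buffer with NaCl.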

Measured: outcome

Chain of Nuclear receptor subfamily 1 group I member 3 (Homo sapiens) (Q14994 whole entry, looked up): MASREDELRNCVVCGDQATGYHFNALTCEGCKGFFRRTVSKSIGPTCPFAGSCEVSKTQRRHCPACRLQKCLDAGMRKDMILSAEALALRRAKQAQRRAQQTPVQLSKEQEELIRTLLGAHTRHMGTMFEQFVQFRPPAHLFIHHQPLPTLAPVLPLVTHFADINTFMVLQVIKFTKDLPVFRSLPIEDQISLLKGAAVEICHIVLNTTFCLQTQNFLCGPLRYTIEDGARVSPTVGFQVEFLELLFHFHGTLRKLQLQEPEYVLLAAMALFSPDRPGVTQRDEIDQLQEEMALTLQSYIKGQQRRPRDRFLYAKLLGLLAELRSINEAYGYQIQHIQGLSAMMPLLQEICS

NCCc1ccc(O)cc1
inactive: all assays above
